Measured values from the antibiotic and cytotoxicity screens of Wong et al. (2023).
Hit rate of the full screen: of about 39,000 compounds, about 1,500 (3.8%) were called active. What follows is part of a selection rich in actives, with near analogues and random picks from the rest.

Each molecule was assayed on HSkMC (human skeletal muscle cells) (assay: cytotoxicity call (relative viability < 0.9)). Conditions: 10 µM.
For `C[C@@H]1CN([C@@H](C)CO)C(=O)c2cc(NC(=O)Nc3ccc4c(c3)OCO4)ccc2O[C@H]1CN(C)C(=O)Nc1ccc(C(F)(F)F)cc1`, the cytotoxicity call was “inactive”. With `C[C@@H]1CCCCO[C@H](CN(C)Cc2ccc(Cl)c(Cl)c2)[C@@H](C)CN([C@H](C)CO)C(=O)c2cc(NS(=O)(=O)c3ccccc3)ccc2O1` the cytotoxicity call was “inactive”. In the case of `C[C@@H]1CN([C@@H](C)CO)C(=O)c2cc(NC(=O)CCCCCC(=O)Nc3ccccc3N)ccc2O[C@H]1CN(C)C(=O)Nc1ccc(F)cc1`, the cytotoxicity call is reported as “inactive”. `C[C@@H]1CN([C@H](C)CO)C(=O)c2cccc(NC(=O)Nc3ccc(C(F)(F)F)cc3)c2O[C@@H]1CN(C)Cc1ccc2c(c1)OCO2` was tested, and the cytotoxicity call was “inactive”. In the case of `C[C@@H]1CN([C@H](C)CO)C(=O)Cc2cc(NC(=O)Nc3ccc(F)cc3)ccc2O[C@@H]1CN(C)Cc1ccc(Oc2ccccc2)cc1`, the cytotoxicity call is reported as “active”. With `COc1ccc(CN(C)C[C@H]2OCCCC[C@H](C)Oc3ccc(NC(=O)Nc4ccc(C(F)(F)F)cc4)cc3C(=O)N([C@H](C)CO)C[C@@H]2C)cc1` the cytotoxicity call was “active”. `COc1ccc(NC(=O)N(C)C[C@H]2OCCCC[C@H](C)Oc3ccc(NS(=O)(=O)c4cccs4)cc3C(=O)N([C@@H](C)CO)C[C@H]2C)cc1` was tested, and the cytotoxicity call was “inactive”. `CO[C@H](CN(C)S(=O)(=O)c1cccc(Cl)c1)[C@@H](C)CN([C@@H](C)CO)S(=O)(=O)c1cccc(Cl)c1` was tested, and the cytotoxicity call was “inactive”. For `COc1ccccc1C#Cc1ccc2c(c1)O[C@@H](CN(C)Cc1cccnc1)[C@@H](C)CN([C@H](C)CO)S2(=O)=O`, the cytotoxicity call was “inactive”. With `COc1cccc(-n2cc(C(=O)NO)nn2)c1` the cytotoxicity call was “inactive”. With `C[C@@H]1CN([C@H](C)CO)C(=O)c2cc(NC(=O)Nc3cccc4ccccc34)ccc2O[C@@H]1CN(C)Cc1ccc(Oc2ccccc2)cc1` the cytotoxicity call was “inactive”. For `CC(C)NC(=O)N(C)C[C@@H]1Oc2ccc(NS(=O)(=O)c3cccs3)cc2C(=O)N([C@H](C)CO)C[C@@H]1C`, the cytotoxicity call was “inactive”. With `Cn1cnc(CCNC(=O)C[C@@H]2CC[C@@H]3[C@H](COC[C@@H](O)CN3C(=O)C3CC3)O2)c1` the cytotoxicity call was “inactive”. `C[C@H]1CN([C@@H](C)CO)C(=O)Cc2cc(NC(=O)Nc3ccccc3)ccc2O[C@@H]1CN(C)C(=O)Nc1cccc2ccccc12` was tested, and the cytotoxicity call was “inactive”. `COc1ccccc1CNC(=O)C[C@@H]1C[C@H]2c3cc(NC(=O)c4ccc5c(c4)OCO5)ccc3O[C@H]2[C@H](CO)O1` was tested, and the cytotoxicity call was “active”. For `Cc1cc(-c2cc(OC(=O)c3ccccc3)ccc2Cl)cc2nnc(Nc3ccc(OCCN4CCCC4)cc3)nc12`, the cytotoxicity call was “active”. With `C[C@@H]1CN([C@H](C)CO)S(=O)(=O)c2ccc(-c3ccccc3F)cc2O[C@H]1CN(C)Cc1cncnc1` the cytotoxicity call was “inactive”. For `C=C(C)C1CCC2(C(=O)O)CCC3(C)C(CCC4C5(C)CCC(O)C(C)(C)C5CCC43C)C12` (stereo not given), the cytotoxicity call was “inactive”. In the case of `CSc1nc(=O)c(C)n[nH]1`, the cytotoxicity call is reported as “inactive”. `C[C@@H]1CCCCO[C@H](CN(C)C(=O)Cc2ccccc2)[C@@H](C)CN([C@@H](C)CO)C(=O)c2cc(NC(=O)Nc3ccc(C(F)(F)F)cc3)ccc2O1` was tested, and the cytotoxicity call was “inactive”. In the case of `C[C@@H]1CN([C@H](C)CO)C(=O)c2cc(C#CCN(C)C)cnc2O[C@@H]1CN(C)Cc1ccc2c(c1)OCO2`, the cytotoxicity call is reported as “inactive”. For `COc1cccc(S(=O)(=O)Nc2ccc3c(c2)[C@@H]2C[C@H](CC(=O)NCc4ccccc4F)O[C@H](CO)[C@@H]2O3)c1`, the cytotoxicity call was “inactive”. For `CCOC(=O)c1cc2c(c(-c3cccc(-c4cccc(OC)c4)c3)n1)[C@@H](CCO)N(S(=O)C(C)(C)C)C2` (stereo not given in full), the cytotoxicity call was “inactive”. In the case of `C[C@@H]1CN([C@@H](C)CO)C(=O)c2cc(NC(=O)Cc3ccccc3)ccc2O[C@@H](C)CCCCO[C@@H]1CN(C)C(=O)c1ccccc1`, the cytotoxicity call is reported as “inactive”. `C[C@H]1CN([C@@H](C)CO)C(=O)c2cccc(NC(=O)c3nc4ccccc4s3)c2O[C@@H]1CN(C)C(=O)Nc1cccc2ccccc12` was tested, and the cytotoxicity call was “inactive”. `C[C@@H]1CCCCO[C@H](CN(C)Cc2ccncc2)[C@@H](C)CN([C@@H](C)CO)C(=O)c2cc(NC(=O)Nc3cccc4ccccc34)ccc2O1` was tested, and the cytotoxicity call was “inactive”. In the case of `C[C@@H]1CCCCO[C@@H](CN(C)C(=O)Nc2cccc3ccccc23)[C@@H](C)CN([C@@H](C)CO)C(=O)c2cc(NC(=O)Nc3ccc(C(F)(F)F)cc3)ccc2O1`, the cytotoxicity call is reported as “active”. `CC(C)NC(=O)Nc1ccc2c(c1)CC(=O)N([C@@H](C)CO)C[C@@H](C)[C@@H](CN(C)S(=O)(=O)c1cn(C)cn1)O2` was tested, and the cytotoxicity call was “inactive”. For `C[C@H](CO)N1C[C@H](C)[C@H](CN(C)Cc2cccc(C(F)(F)F)c2)OCc2ccccc2-c2c(n(C)c3ccccc23)C1=O`, the cytotoxicity call was “active”. For `COc1ccc(NC(=O)N(C)C[C@H]2Oc3c(NC(=O)Nc4cccc5ccccc45)cccc3C(=O)N([C@@H](C)CO)C[C@@H]2C)cc1`, the cytotoxicity call was “active”. In the case of `C=CCON1C(=O)[C@@H]2[C@@H](C1=O)[C@@H]1C=C[C@@H]2O1`, the cytotoxicity call is reported as “inactive”. In the case of `C[C@@H]1CN([C@H](C)CO)C(=O)c2cccc(NS(=O)(=O)c3ccc(F)cc3)c2O[C@@H]1CN(C)S(=O)(=O)c1ccc(F)cc1`, the cytotoxicity call is reported as “inactive”. For `COc1ccc(S(=O)(=O)N(C)C[C@@H]2Oc3ccc(NS(=O)(=O)c4cn(C)cn4)cc3C(=O)N([C@H](C)CO)C[C@H]2C)cc1`, the cytotoxicity call was “inactive”. `C[C@H](CO)N1C[C@H](C)[C@H](CN(C)Cc2ccc(-c3ccccc3)cc2)Oc2ccc(NC(=O)NC3CCCCC3)cc2CC1=O` was tested, and the cytotoxicity call was “inactive”. With `Cc1ccc(S(=O)(=O)Nc2ccc3c(c2)C(=O)N([C@H](C)CO)C[C@@H](C)[C@@H](CN(C)Cc2ccc(Cl)c(Cl)c2)OCCCC[C@H](C)O3)cc1` the cytotoxicity call was “inactive”. For `COc1ccc([Si](C)(C)[C@@H]2[C@@H](CC(=O)N3Cc4ccccc4C[C@H]3CO)O[C@]3(C(=O)N(C)c4c(Br)cc(C)cc43)[C@H]2C)cc1`, the cytotoxicity call was “active”. `C[C@@H]1CN([C@H](C)CO)C(=O)Cc2cc(NC(=O)Nc3ccc(F)cc3)ccc2O[C@@H]1CN(C)Cc1ccc(-c2ccccc2)cc1` was tested, and the cytotoxicity call was “inactive”. `C[C@H](CO)N1C[C@H](C)[C@@H](CN(C)S(=O)(=O)c2ccc(-c3ccccc3)cc2)OCc2cn(nn2)CCCC1=O` was tested, and the cytotoxicity call was “inactive”. For `Cc1noc(C)c1NC(=O)Nc1ccc2c(c1)C(=O)N([C@H](C)CO)C[C@@H](C)[C@@H](CN(C)Cc1ccccc1)OCCCC[C@@H](C)O2`, the cytotoxicity call was “inactive”. In the case of `C[C@H](CO)N1C[C@H](C)[C@@H](CN(C)Cc2ccc(Cl)c(Cl)c2)OCCCC[C@H](C)Oc2ccc(NS(=O)(=O)c3ccc(F)cc3)cc2C1=O`, the cytotoxicity call is reported as “inactive”. In the case of `C[C@@H]1CN([C@@H](C)CO)C(=O)Cc2cc(NS(=O)(=O)c3ccc(Cl)cc3)ccc2O[C@@H]1CN(C)Cc1ccc(C(F)(F)F)cc1`, the cytotoxicity call is reported as “active”. `C[C@@H]1CN([C@@H](C)CO)C(=O)c2cc(NC(=O)Nc3ccccc3)ccc2O[C@@H](C)CCCCO[C@@H]1CN(C)Cc1ccncc1` was tested, and the cytotoxicity call was “inactive”. `COc1cc(C=CC(=O)N2CCC=CC2=O)cc(OC)c1OC` was tested, and the cytotoxicity call was “active”. For `COc1ccccc1CN1C[C@@H](C)[C@H](OC)CN(C)C(=O)c2cc(NC(=O)Nc3ccccc3OC)ccc2OC[C@H]1C`, the cytotoxicity call was “inactive”. In the case of `COc1ccc(S(=O)(=O)Nc2ccc3c(c2)CC(=O)N([C@@H](C)CO)C[C@@H](C)[C@H](CN(C)C(=O)NC(C)C)O3)cc1`, the cytotoxicity call is reported as “inactive”. With `C[C@H](CO)N1C[C@H](C)[C@H](CN(C)Cc2ccc(C(F)(F)F)cc2)Oc2ccc(NC(=O)Nc3ccccc3)cc2CC1=O` the cytotoxicity call was “active”. For `C[C@@H]1CCCCO[C@H](CN(C)Cc2ccc(C(F)(F)F)cc2)[C@@H](C)CN([C@@H](C)CO)C(=O)c2cc(NC(=O)Nc3ccccc3)ccc2O1`, the cytotoxicity call was “inactive”. `C[C@H]1CN([C@@H](C)CO)C(=O)Cc2cc(NC(=O)Nc3cccc(C(F)(F)F)c3)ccc2O[C@H]1CN(C)S(=O)(=O)c1ccc(Cl)cc1` was tested, and the cytotoxicity call was “active”. `C[C@@H]1CCCCO[C@@H](CN(C)C(=O)Nc2ccc(C(F)(F)F)cc2)[C@H](C)CN([C@@H](C)CO)C(=O)c2cc(NS(=O)(=O)c3ccc(F)cc3)ccc2O1` was tested, and the cytotoxicity call was “inactive”. In the case of `C[C@@H]1CCCCO[C@@H](CN(C)C(=O)Cc2ccccc2)[C@@H](C)CN([C@@H](C)CO)C(=O)c2cc(NC(=O)Nc3ccc(C(F)(F)F)cc3)ccc2O1`, the cytotoxicity call is reported as “inactive”. With `O=S1(=O)CCC(O)CC1` the cytotoxicity call was “inactive”. With `Cn1nc(-c2ccccn2)nc2c(=O)n(C)c(=O)nc1-2` the cytotoxicity call was “active”. In the case of `COc1ccc(NC(=O)N(C)C[C@@H]2OCCCC[C@@H](C)Oc3ccc(NC(=O)Cc4ccccc4)cc3C(=O)N([C@@H](C)CO)C[C@H]2C)cc1`, the cytotoxicity call is reported as “inactive”. For `C[C@@H]1CN([C@@H](C)CO)S(=O)(=O)c2ccc(C#C[C@@H](C)O)cc2O[C@@H]1CN(C)C(=O)c1ccncc1`, the cytotoxicity call was “inactive”. With `COc1ccc(NC(=O)Nc2ccc3c(c2)CC(=O)N([C@H](C)CO)C[C@@H](C)[C@@H](CN(C)Cc2ccc(Cl)c(Cl)c2)O3)cc1` the cytotoxicity call was “active”. In the case of `Nc1ccn([C@H]2O[C@@H](CO)[C@@H](O)[C@@H]2O)c(=O)n1`, the cytotoxicity call is reported as “inactive”. For `COc1ccccc1S(=O)(=O)N(C)C[C@H]1OCc2cn(nn2)CCCC(=O)N([C@H](C)CO)C[C@H]1C`, the cytotoxicity call was “inactive”. `CC(C)NC(=O)N(C)C[C@@H]1Oc2ccc(NC(=O)CCCN(C)C)cc2CC(=O)N([C@H](C)CO)C[C@@H]1C` was tested, and the cytotoxicity call was “inactive”. With `C[C@H](O)C1=C[C@]2(CC[C@@H]3C(C(=O)O)=CO[C@@H](O[C@@H]4O[C@H](CO)[C@@H](O)[C@H](O)[C@H]4O)[C@@H]32)OC1=O` the cytotoxicity call was “inactive”. `C[C@@H]1CN([C@@H](C)CO)C(=O)c2cc(NC(=O)Cc3ccccc3)ccc2O[C@H]1CN(C)Cc1ccc(Oc2ccccc2)cc1` was tested, and the cytotoxicity call was “inactive”. With `COc1cccc(CNC(=O)c2cc3c(c(-c4cccc(-c5cccc(C#N)c5)c4)n2)[C@@H](CCO)N([S@](=O)C(C)(C)C)C3)c1` the cytotoxicity call was “inactive”. For `C[C@H]1CN([C@@H](C)CO)C(=O)Cc2cc(NC(=O)Nc3ccc(F)cc3)ccc2O[C@@H]1CN(C)Cc1ccc(Oc2ccccc2)cc1`, the cytotoxicity call was “inactive”. `COc1ccc(S(=O)(=O)Nc2ccc3c(c2)C(=O)N([C@@H](C)CO)C[C@H](C)[C@@H](CN(C)C(=O)Nc2ccc(C(F)(F)F)cc2)OCCCC[C@@H](C)O3)cc1` was tested, and the cytotoxicity call was “inactive”. For `O=C(C[C@@H]1CC=CCC[C@H](Cc2ccc(F)cc2)C(=O)OC[C@@H](Cc2c[nH]c3ccccc23)NC1=O)N[C@@H](CO)Cc1ccccc1`, the cytotoxicity call was “inactive”. In the case of `C[C@H](CO)N1C[C@H](C)[C@@H](CN(C)Cc2ccc(Oc3ccccc3)cc2)Oc2ccc(NS(=O)(=O)c3ccccc3)cc2CC1=O`, the cytotoxicity call is reported as “inactive”.
